Results published in publication PMC7155171, “Probing the Open Global Health Chemical Diversity Library for Multistage-Active Starting Points for Next-Generation Antimalarials” (ACS Infectious Diseases, 2020).
Read-outs that look alike come from different tables or passages of the source. The full ranking holds about 68,000 compounds; the median of “% viability” is about 1.1, and the lowest 2% start at about 0.96. For the sample, the lowest values were picked, then their nearest neighbours and some compounds at random. The numbers are fractions of the control, whatever unit the source prints.

System: P. falciparum (NF54) stage V gametocytes
Set-up: Mature stage V gametocyte viability, MitoTracker Red CMXRos high-content imaging
Conditions: primary screen, n=2, fraction of DMSO control, 72 h, 2 µM, inhibitor

| SMILES | % viability [%] | % viability (Stg V Gam primary screen: Inhibition % (2uM) (n=2)) [%] |
| --- | --- | --- |
| CSc1cccc(NC(=O)Nc2c(O)c3ccccc3oc2=O)c1 [DDD01037688] | 1.182 |  |
| Cc1[nH]n(-c2ccc(F)cc2)c2nnc(N)c1-2 [DDD01065623] | 1.104 |  |
| COc1ccc(F)cc1-c1nc2c(C3CC3)[nH]n(C)c-2n1 [DDD01250494] | 1.074 |  |
| CN(Cc1ccc(F)c(F)c1)C(=O)CCC1=NC(=C2N=CN=N2)NO1 [DDD01062114] | 1.185 |  |
| CC(NC(=O)CCC1=NC(=C2N=CN=N2)NO1)c1ccc(F)cc1F (centres unmarked) [DDD01068293] | 1.218 |  |
| CCc1cc(=O)n2nc(C3CCCN3C(=O)c3ccccn3)cc2[nH]1 (centres unmarked) [DDD01057178] | 1.278 |  |
| Cc1nsc(N2CCCN(CC(=O)N(C)C3CC3)CC2)n1 [DDD01066804] | 1.153 |  |
| Cc1ncc(CN2CCc3c([nH]c4cc(C5CC5)nn4c3=O)C2)n1C [DDD01058398] | 1.038 |  |
| Cc1ncsc1C(=O)N1CCCCC1c1cc2[nH]c(C)c(C)c(=O)n2n1 (centres unmarked) [DDD01059037] | 1.19 |  |
| Cc1[nH]n(C2CCS(=O)(=O)C2)c(=O)c1Cc1cccc(Cl)c1 (centres unmarked) [DDD01026994] | 1.159 |  |
| CCc1nn2c(N)c(C#N)nnc2c1-c1ccc(OC)cc1 [DDD01035159] | 1.1 |  |
| COc1cc2c(cc1-c1nc3c[nH]n(C(C)C(C)C)c-3n1)OCO2 (centres unmarked) [DDD01255421] | 1.199 |  |
| COc1cc(OC)c(-c2nc3c(C4CC4)[nH]n(C)c-3n2)cc1OC [DDD01244474] | 0.9472 |  |
| Cc1cccc(C2N3CCC4(CC3)c3[nH]c5ccccc5c3CCN24)n1 (centres unmarked) [DDD01058402] | 1.009 |  |
| Cn1nc(C2CCC2)c(-c2ccc3c(c2)OCO3)c1N [DDD01074643] | 1.107 |  |
| COCC(=O)Nc1[nH]nc2c1c(C)nn2Cc1cccc(OC)c1 [DDD01063147] | 1.204 |  |
| O=C(CNC(=O)N1CCc2c([nH]c3ccc(Cl)cc23)C1)N1CCOCC1 [DDD01035668] | 1.056 |  |
| COc1cc(F)ccc1-c1nc2c(C3CC3)[nH]n(C)c-2n1 [DDD01248843] | 1.111 |  |
| COc1cccc(Cn2nc(C)c3c(NC(=O)C(C)OC)[nH]nc32)c1 (centres unmarked) [DDD01063202] | 1.059 |  |
| CCc1c(C)[nH]c2cc(C3CCN(CCc4ccccc4)C3)nn2c1=O (centres unmarked) [DDD01060567] | 1.041 |  |
| COc1cc2c(cc1-c1nc3c[nH]n(C(C)C)c-3n1)OCO2 [DDD01249461] | 1.226 |  |
| COc1cc2c(cc1-c1nc3c[nH]n(C)c-3n1)OCO2 [DDD01248770] | 1.141 |  |
| Cc1cc(=O)n(-c2ccc3nnc(C)n3n2)[nH]1 [DDD01038570] | 1.151 |  |
| COCCC(=O)N1CCC(c2cc(=O)n(C)[nH]2)C1 (centres unmarked) [DDD01060470] | 1.179 |  |
| Cc1nc(O)cc(CCNC(=O)CC[C@@H]2CCCN3CCCC[C@H]23)n1 [DDD01256003] | 1.201 |  |
| CCc1ccc(NC(=O)Nc2c(O)c3ccccc3oc2=O)cc1 [DDD01037337] | 1.219 |  |
| CCCn1ncc(-c2nc3c[nH]n(CC)c-3n2)c1C [DDD01252709] | 1.088 |  |

| SMILES | % viability [%] | % viability (Stg V Gam primary screen: Inhibition % (2uM) (n=2)) [%] |
| --- | --- | --- |
| Cc1[nH]c2cc(C3CCN(Cc4cccc(F)c4F)C3)nn2c(=O)c1C (centres unmarked) [DDD01270135] | 0.8996 |  |
| COc1ccc(-c2c(C(C)C)nn3c(N)c(C#N)nnc23)cc1 [DDD01035184] | 0.9469 |  |
| CCc1c(C)[nH]c2cc(C3CCN(Cc4ccccc4F)C3)nn2c1=O (centres unmarked) [DDD01270117] | 0.9474 |  |
| CCc1cc(=O)n2nc(C3CCN(C(=O)c4ccccn4)CC3)cc2[nH]1 [DDD01057364] | 1.067 |  |
| Cn1cc(C(=O)N2CCCC(c3cc(=O)n(C)[nH]3)C2)cn1 (centres unmarked) [DDD01060486] | 1.105 |  |
| CCc1c(C)[nH]c2cc(C3CCN(Cc4cccnc4)C3)nn2c1=O (centres unmarked) [DDD01060570] | 1.145 |  |
| CC(=O)N1CCCN(C(=O)CCOc2ccc(C(C)C)cc2)CC1 [DDD01298039] | 0.9627 |  |
| CCC(=O)Nc1[nH]nc2c1c(C)nn2Cc1cccc(OC)c1 [DDD01063148] | 1.182 |  |
| Cc1[nH]c2cc(C3CCN(Cc4ccccc4F)C3)nn2c(=O)c1C (centres unmarked) [DDD01060615] | 0.9944 |  |
| CCc1c(C)[nH]c2cc(C3CCN(Cc4cccc(F)c4)C3)nn2c1=O (centres unmarked) [DDD01060569] | 1.163 |  |
| COCCC(=O)N1Cc2[nH]c3c(C)c(-c4cccs4)nn3c(=O)c2C1 [DDD01056578] | 1.121 |  |
| CCc1c(C)nn2c(=O)cc(C3CCN(C(=O)c4ccccn4)C3)[nH]c12 (centres unmarked) [DDD01056906] | 1.115 |  |
| Cc1nc(N2CCCC2)ncc1-c1cc(=O)n2ncnc2[nH]1 [DDD01038581] | 1.014 |  |
| Cn1ccc(C(=O)N2CCCC(c3cc(=O)n(C)[nH]3)C2)n1 (centres unmarked) [DDD01060541] | 0.9912 |  |
| COc1cccc(F)c1-c1nc2c(C3CC3)[nH]n(C)c-2n1 [DDD01246655] | 1.144 |  |
| CCc1nn(C)c(N)c1-c1ccc2c(c1)OCO2 [DDD01074639] | 1.278 |  |
| Cc1cc(=O)n2nc(C3CCN(C(=O)c4ccccn4)CC3)cc2[nH]1 [DDD01057174] | 1.036 |  |
| Cc1nnsc1C(=O)N1CCCCC1c1cc2[nH]c(C)c(C)c(=O)n2n1 (centres unmarked) [DDD01059036] | 1.123 |  |
| CCc1c(C)nn2c(=O)cc(C3CCN(C(=O)c4ccn(C)n4)C3)[nH]c12 (centres unmarked) [DDD01056907] | 1.06 |  |
| COc1cc2c(cc1-c1nc3c[nH]n(C(C)C4CC4)c-3n1)OCO2 (centres unmarked) [DDD01244142] | 1.215 |  |
| CCc1cc(=O)n2nc(C3CCN(C(=O)c4ccncc4)CC3)cc2[nH]1 [DDD01057177] | 1.239 |  |
| COc1cccc(C2=NN=CC2=C2NC(CN3CCCC3)=NO2)c1 [DDD01247208] | 1.119 |  |
| Clc1cccc(-c2cccc(N3CCC(NC4CCOCC4)CC3)c2)c1 [DDD01252000] | 1.106 |  |
| COCCCC(=O)N1CC(=O)Nc2cc(Br)ccc21 [DDD01075689] | 1.221 |  |
| COc1ccc(-c2c(C)nn3c(N)c(C#N)nnc23)cc1 [DDD01035158] | 1.096 |  |
| CCn1[nH]cc2nc(-c3cc(OC)c(OC)cc3OC)nc1-2 [DDD01254934] | 1.131 |  |
| CCn1[nH]cc2nc(-c3ccc(OC)c(COC)c3)nc1-2 [DDD01253750] | 1.204 |  |

| SMILES | % viability [%] | % viability (Stg V Gam primary screen: Inhibition % (2uM) (n=2)) [%] |
| --- | --- | --- |
| Cc1[nH]n(C2CCS(=O)(=O)C2)c(=O)c1Cc1ccc(Br)cc1 (centres unmarked) [DDD01026979] | 1.197 |  |
| CCc1ccc(C(C)NC(=O)CCC2=NC(=C3N=CN=N3)NO2)cc1 (centres unmarked) [DDD01068289] | 1.032 |  |
| Cc1ccc(S(=O)(=O)Cc2noc([C@@H]3C[C@@H](O)CN3C(C)C)n2)cc1 [DDD01025534] | 1.063 |  |
| Cc1[nH]n(C2CCCCC2)c2nc(C(C)(C)CN3CCOCC3)nc1-2 [DDD01254749] | 1.099 |  |
| Cc1ccc(CN2CCc3c([nH]c4cc(C5CC5)nn4c3=O)C2)s1 [DDD01058491] | 1.123 |  |
| CCC(CO)N(Cc1cccnc1)C(=O)c1ccc(C(F)(F)F)nc1O (centres unmarked) [DDD01253913] | 1.193 |  |
| Cc1ccccc1CN(C)C(=O)CCC1=NC(=C2N=CN=N2)NO1 [DDD01062116] | 1.259 |  |
| Cc1[nH]n(C2CCCC2)c2nc(C(C)(C)CN3CCN(C)CC3)nc1-2 [DDD01248613] | 1.14 |  |
| COCC(=O)N1Cc2[nH]c3c(C)c(-c4cccs4)nn3c(=O)c2C1 [DDD01056747] | 0.9901 |  |
| CCc1c(C)nn2c(=O)cc(C3CCN(C(=O)c4cnn(C)c4)C3)[nH]c12 (centres unmarked) [DDD01056908] | 1.149 |  |
| CCCc1nn(C)c(N)c1-c1ccc2c(c1)OCO2 [DDD01074641] | 1.2104 |  |
| Cn1nc(C2CC2)c(-c2ccc3c(c2)OCO3)c1N [DDD01074640] | 1.305 |  |
| Cc1[nH]n(C2CCS(=O)(=O)C2)c(=O)c1Cc1ccccc1Cl (centres unmarked) [DDD01026964] | 1.154 |  |
| COc1cccc(CN(C)CC2=Nc3ccccc3S(=O)(=O)N2)c1 [DDD01073248] |  | 1.218 |
| Cc1[nH]n(C2CCS(=O)(=O)C2)c(=O)c1Cc1ccccc1 (centres unmarked) [DDD01026976] | 1.15 |  |
| CCn1[nH]cc2nc(-c3cc4c(cc3OC)OCO4)nc1-2 [DDD01244413] | 1.126 |  |
| CCc1c(C)[nH]c2cc(C3CCN(Cc4ccc(F)cc4)C3)nn2c1=O (centres unmarked) [DDD01060568] | 1.103 |  |
| Cc1[nH]n(C2CCS(=O)(=O)C2)c(=O)c1CCc1ccccc1 (centres unmarked) [DDD01026977] | 1.342 |  |
| Cc1[nH]n(-c2ccccc2)c2nc(C(C)(C)CN3CCN(C)CC3)nc1-2 [DDD01252143] | 1.131 |  |
| Cc1[nH]n(Cc2ccc(F)cc2)c2nnc(N)c1-2 [DDD01012470] | 1.161 |  |
| Fc1cccc(C2=NN=CC2=C2NC(CN3CCOCC3)=NO2)c1 [DDD01244908] | 1.1236 |  |
| CCc1nc(CN(C)C2CCN(CCn3cc(C#N)cn3)C2)no1 (centres unmarked) [DDD01304196] | 1.045 |  |
| Cc1ncc(CN2CCc3[nH]c4cc(C(C)(C)C)nn4c(=O)c3C2)n1C [DDD01058400] | 1.122 |  |
| CCc1cc(=O)n2nc(C3CCN(C(=O)c4cccnc4)CC3)cc2[nH]1 [DDD01057176] | 1.192 |  |
| CN(CCCc1ccccc1)C(=O)CCC1=NC(=C2N=CN=N2)NO1 [DDD01062165] | 0.9845 |  |
| CCc1c(C)nn2c(=O)cc(C3CCN(C(=O)C4CC4)C3)[nH]c12 (centres unmarked) [DDD01057056] | 1.097 |  |
